Measurements published in PubChem BioAssay (EPA / NIEHS).
Results filed as inconclusive are left out. Active and inactive are the calls of the source. The calls were made as follows: active = hit-call score of the fitted dose curve at least 0.9, where 1 is the maximum; inactive = score below 0.9.

read-out: ABC Transporter (ABCB11), ABCB11 (gene 8647); test: CLD_ABCB11_24hr: CellzDirect (CLD) Gene Expression Assay for ABC Transporter (ABCB11) at 24 hours (AID 2283674)
Protocol: CLD_24hr is a cell-based, multiplexed-readout assay that uses hepatocyte, a human liver primary cell, with measurements taken at 24 hours after chemical dosing in a 96-well plate.CLD_ABCB11_24hr is one of 16 assay component(s) measured or calculated from the CLD_24hr assay. It is designed to make measurements of mRNA induction, a form of inducible reporter, as detected with chemiluminescence signals by Quantitative Nuclease Protection Assay (qNPA) technology.Data from the assay component CLD_ABCB11_24hr was analyzed at the endpoint, CLD_ABCB11_24hr, in the positive analysis fitting direction relative to DMSO as the negative control and baseline of activity. Using a type of inducible reporter, gain-of-signal activity can be used to understand changes in the reporter gene as they relate to the gene ABCB11. Furthermore, this assay endpoint can be referred to as a primary readout. To generalize the intended target to other relatable targets, this assay endpoint is annotated to the transporter intended target family, where subfamily is ABC transporter.
Human hepatocyte cultures were treated daily for two consecutive days with fresh dosing solutions containing appropriate concentrations of the 320 ToxCast chemicals (chemical identities were blinded to CellzDirect and other ToxCast collaborators), vehicle control (0.2% DMSO), and positive control inducers as summarized in Table 1. Due to the large number of treatment groups and chemicals examined, the ToxCast chemicals were divided into two groups (spanning two independent cultures of hepatocytes from separate donor preparations (Hu778: ToxCast plates 1 and 2; Hu776: ToxCast plates 3 and 4). Each preparation of human hepatocyte cultures was treated with respective vehicle control, medium only control, set of six positive controls/reference chemicals for the five hepatic receptor pathways, and a subset of eight of the ToxCast chemicals (indoxacarb, pyrithiobac-sodium, norflurazon, cyhalofop-butyl, methomyl, thiram, acetochlor, and propiconazole). These replicate data, coupled with internal replicates designed within the blinded ToxCast chemical library, provided additional data to evaluate interindividual differences between hepatocyte preparations and their potential impact on chemical profiles.Cell morphology and integrity were evaluated using phase-contrast microscopy as an indicator of hepatocyte cell health (Tyson & Green, 1987). Cultures for each treatment group (i.e., media, vehicle [0.2% DMSO], positive control inducers [multiple concentrations], and the ToxCast chemicals [multiple concentrations]) were observed and cell morphology was assessed relative to vehicle control cultures at each harvest time point (0, 6, 24, or 48 h). […] Images were evaluated at the conclusion of the study to assess changes in cell integrity and account for the effects of chemical exposure on uncharacteristic changes in concentration-dependent gene expression profiles. The results from these determinations of apparent cytotoxicity were annotated (yes/no) alongside the corresponding qNPA data for reference.At the conclusion of each treatment period, hepatocyte cultures (96-well) were washed with 1 volume of HBSS, lysed by addition of 25 ul ArrayPlate lysis buffer (HTG, Tucson, AZ), and 70 ul/well of Denaturation Oil, denatured by incubation at 95C for 10 min, and frozen at approximately -70C until analysis by nuclease protection assay (qNPA) (Roberts et al., 2007). For qNPA analysis, cell lysates were thawed at 50C for approximately 30 min, qNPA probes were added, and samples were incubated at 95C for 10 min to begin the detection process by denaturing the target RNA, dissociating the duplexes and secondary structure hybridization. At the conclusion of the hybridization period, S1 nuclease reagent was added to each sample to digest all nonprotected nucleotides at 50C for 60-90 min. […]

Row | SMILES | outcome
1 | Cc1cnc(C2=NC(C)(C(C)C)C(=O)N2)c(C(=O)O)c1 (centres undefined) | inactive
2 | CCOP(=O)(OCC)Oc1nc(Cl)c(Cl)cc1Cl | inactive
3 | COc1cc(OC)nc(NC(=O)NS(=O)(=O)c2ncccc2OCC(F)(F)F)n1 | inactive
4 | COCC(C)N(C(=O)CCl)c1c(C)csc1C (centres undefined) | inactive
5 | C=C(C)CN(CC)c1c([N+](=O)[O-])cc(C(F)(F)F)cc1[N+](=O)[O-] | inactive
6 | Cc1nc(N(C)C)nc(OC(=O)N(C)C)c1C | inactive
7 | OC(c1ccc(Cl)cc1)(c1ccc(Cl)cc1)C(Cl)(Cl)Cl | inactive
8 | CS(=O)(=O)c1ccc(C(=O)C2C(=O)CCCC2=O)c([N+](=O)[O-])c1 | inactive
9 | CC(C)N1C(=O)N(c2ccccc2)CSC1=NC(C)(C)C | inactive
10 | CC(C)C1(C)N=C(c2ncccc2C(=O)O)NC1=O (centres undefined) | inactive
11 | COC(=O)NS(=O)(=O)c1ccc(N)cc1 | inactive
12 | CC(C)N1C(=O)c2ccccc2NS1(=O)=O | inactive
13 | Clc1nc(Cl)nc(Nc2ccccc2Cl)n1 | inactive
14 | COC(=O)c1c(C(F)F)nc(C(F)(F)F)c(C2=NCCS2)c1CC(C)C | inactive
15 | CCCCOCN(C(=O)CCl)c1c(CC)cccc1CC | inactive
16 | CCNC(=O)NC(=O)C(C#N)=NOC | inactive
17 | COCc1cnc(C2=NC(C)(C(C)C)C(=O)N2)c(C(=O)O)c1 (centres undefined) | inactive
18 | COP(=O)(OC)O/C(C)=C/C(=O)N(C)C | inactive
19 | O=P(O)(O)CCCl | inactive
20 | CCOc1nc(F)cc2nc(S(=O)(=O)Nc3c(Cl)cccc3Cl)nn12 | inactive
21 | CC(C)NC(=O)N1CC(=O)N(c2cc(Cl)cc(Cl)c2)C1=O | inactive
22 | COP(=S)(OC)SCn1nnc2ccccc2c1=O | inactive
23 | O=c1n(Cl)c(=O)n(Cl)c(=O)n1Cl | inactive
24 | COCC(=O)N(c1c(C)cccc1C)C(C)C(=O)OC (centres undefined) | inactive
